In PubChem BioAssay (NCATS) one finds outcome data, which are given here for 40 compounds.

Molecules are shown by their SMILES. Results filed as inconclusive are left out. Calls of active or inactive are those of the source. Calls come from the whole dose curve; as a rule, active = well fitted curve in the direction sought with a large enough effect; inconclusive = small, poorly fitted or top-dose-only effect, or another doubt; inactive = no such curve, though single readings can be large or run the other way.

Chain of Protein phosphatase 1D (Homo sapiens) (O15297 whole entry, looked up): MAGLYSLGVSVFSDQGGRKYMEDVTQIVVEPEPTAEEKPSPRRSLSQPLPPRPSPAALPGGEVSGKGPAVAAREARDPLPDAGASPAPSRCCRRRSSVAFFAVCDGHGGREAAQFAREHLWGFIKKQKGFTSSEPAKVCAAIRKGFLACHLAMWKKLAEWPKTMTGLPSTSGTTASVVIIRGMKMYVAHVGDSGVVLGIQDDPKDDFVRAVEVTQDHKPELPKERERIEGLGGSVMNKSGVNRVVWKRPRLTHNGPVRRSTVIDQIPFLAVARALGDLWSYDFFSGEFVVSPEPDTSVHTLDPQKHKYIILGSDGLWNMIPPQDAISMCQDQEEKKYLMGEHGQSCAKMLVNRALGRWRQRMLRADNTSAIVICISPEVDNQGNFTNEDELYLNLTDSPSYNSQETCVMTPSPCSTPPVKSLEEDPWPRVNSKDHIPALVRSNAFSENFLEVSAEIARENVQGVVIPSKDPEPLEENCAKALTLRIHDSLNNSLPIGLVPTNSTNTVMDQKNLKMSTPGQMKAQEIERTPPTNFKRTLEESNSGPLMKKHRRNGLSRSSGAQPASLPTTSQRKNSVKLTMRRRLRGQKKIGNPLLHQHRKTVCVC

The assay has as its target Protein phosphatase 1D (Homo sapiens) (UniProt O15297). The assay can be described thus: Rhodamine-PBP qHTS Assay for Modulators of WT P53-Induced Phosphatase 1 (WIP1) (AID 1347425). The following applies: recombinant WIP1, Rhodamine-PBP phosphate fluorescence, real-time; series mostly up to 57.5 µM. The source says: Assay Provider (PI): Nathan Coussens Ph.D.
National Center for Advancing Translational Sciences (NCATS), Rockville, MD
National Institute of Health (NIH), Bethesda, Maryland
WT P53-Induced Phosphatase 1 (WIP1) is a member of the magnesium-dependent serine/threonine protein phosphatase (PPM) family and is induced by P53 in response to DNA damage. In several human cancers, the WIP1 protein is overexpressed, which is generally associated with a worse prognosis. Although WIP1 is an attractive therapeutic target, no potent, selective, and bioactive small-molecule modulator with favorable pharmacokinetics has been reported. Phosphatase enzymes are among the most challenging targets for small molecules because of the difficulty of achieving both modulator selectivity and bioavailability. Another major obstacle has been the availability of robust and physiologically relevant phosphatase assays that are suitable for high-throughput screening.
Here, we describe two orthogonal biochemical WIP1 activity assays that utilize phosphopeptides from native WIP1 substrates. We optimized a RapidFire MS assay to quantify the enzymatically dephosphorylated peptide reaction product in a 384-well format. Additionally, a redshifted Rhodamine-PBP fluorescence assay was optimized in a 1,536-well format to enable real-time WIP1 activity measurements through the detection of the orthogonal reaction product, Pi. We validated these two optimized assays by quantitative high-throughput screening against the National Center for Advancing Translational Sciences (NCATS) Pharmaceutical Collection and used secondary assays to confirm and evaluate inhibitors identified in the primary screen.
SEQUENCE No. (e.g., 1, 2, 3, etc.); […] (e.g., Cells, Incubation, Reagent, etc.); VALUE; DESCRIPTION
1; Reagent; 3 uL; WIP1 (6.7 nM), Rh-PBP (13.3 uM), columns 1-48
3; Library Compounds; 23 nL; NCATS Pharmaceutical Collection, column 5-48
4; Control Compounds; DMSO in column 2, GSK2830371 (57.5 uM, final) in 3-fold serial dilutions in column 3, GSK2830371 (1.15 uM, final) in column 4
5; Time; 1 hr; incubation
6; Detection; fluorescence (f0); ViewLux, excitation filter = 525 nm, emission filter = 598 nm
7; Reagent; 1 uL; VEPP-pS-QETFS (40 uM), columns 2-48
8; Detection; fluorescence (f1); ViewLux, excitation filter = 525 nm, emission filter = 598 nm
NOTES (numbers refer to sequence above)
1 & 2; Black medium binding Greiner 1536-well plates (# 789176-F); assay buffer: 50 mM Tris-HCl pH 7.5, 30 mM MgCl2, 1mM TCEP, 0.1 mM EGTA, 75 ug/mL BSA; dispensed with a BioRaptr liquid handler (Beckman Coulter).
3 & 4; Kalypsys pintool (equipped with 1536 pinhead, Wako USA) transfer. Tip wash sequence: DMSO, methanol, 3 sec vacuum dry.
5; Room temperature incubation.
7; VEPPL-pS-QETFS in assay buffer dispensed with a BioRaptr; final reaction conditions: 5 nM WIP1, 10 uM VEPPL-pS-QETFS, 10 uM Rh-PBP, 50 mM Tris-HCl pH 7.5, 30 mM MgCl2, 1 mM TCEP, 0.1 mM EGTA, 75 ug/mL BSA.
8; Measurement taken at 1 min intervals for 11 min. Delta readout = f1 - f0.
(In general: Quantitative high-throughput screening tests each substance at several concentrations.)
Regarding `NC(N)=NC(=O)c1nc(Cl)c(N)nc1N`, the result was inactive. In the case of `C#Cc1cccc(Nc2ncnc3cc(OCCOC)c(OCCOC)cc23)c1`, the outcome was inactive. The same measure for `O=c1[nH]cnc2[nH]ncc12`: “inactive”; for `O=C1CCc2cc(OCCCCc3nnnn3C3CCCCC3)ccc2N1`: “inactive”. The same measure for `Cc1[nH]c(=O)c(C#N)cc1-c1ccc2nccn2c1`: “inactive”; for `N=c1nc(N2CCCCC2)cc(N)n1O`: “inactive”. Take `CCC(C)(C)C(=O)O[C@H]1C[C@@H](C)C=C2C=C[C@H](C)[C@H](CC[C@@H]3C[C@@H](O)CC(=O)O3)[C@H]21`: the result was inactive. For `CCOC(=O)N1CCC(=C2c3ccc(Cl)cc3CCc3cccnc32)CC1` the value was “inactive”; for `NC(=O)c1cnccn1`, “inactive”. For `O=C1CCC(N2C(=O)c3ccccc3C2=O)C(=O)N1` (stereo not given) the value was “inactive”.

Consider `CCOC(=O)C1=C[C@]2(CC)CCCN3CCc4c(n1c1ccccc41)[C@@H]32`, for which the result was inactive. For `Cn1cnc2c(F)c(Nc3ccc(Br)cc3Cl)c(C(=O)NOCCO)cc21` the value was “inactive”; for `CC(=O)Oc1ccccc1C(=O)O`, “inactive”; for `CCn1cc(C(=O)O)c(=O)c2cc(F)c(N3CCNC(C)C3)c(F)c21` (stereo not given), “inactive”. For `CCC(C)n1ncn(-c2ccc(N3CCN(c4ccc(OC[C@H]5CO[C@](Cn6cncn6)(c6ccc(Cl)cc6Cl)O5)cc4)CC3)cc2)c1=O` (stereo not given in full) the value was “inactive”.

Consider `Nc1ccc(S(=O)(=O)Nc2ccnn2-c2ccccc2)cc1`, for which the result was inactive.

Consider `CC(c1cc2ccccc2s1)N(O)C(N)=O` (stereo not given), for which the result was inactive.

For `O=C(O)COCCN1CCN(C(c2ccccc2)c2ccc(Cl)cc2)CC1` (stereo not given), the result was inactive. For `NC[C@H](O)c1ccc(O)c(O)c1` the value was “inactive”. For the compound `CN1CCN(CCCN2c3ccccc3Sc3ccc(C(F)(F)F)cc32)CC1`, the result was inactive.

Regarding `Cc1[nH]c(=O)c(C#N)cc1-c1ccncc1`, the outcome was inactive. The same measure for `Cn1cnc([N+](=O)[O-])c1Sc1ncnc2nc[nH]c12`: “inactive”.

On to `CNC[C@H](O)c1cccc(O)c1`, for which the outcome was inactive. For `N[C@@H]1CONC1=O` the value was “inactive”; for `OC(CN1CCC(Cc2ccc(F)cc2)CC1)c1ccc(Cl)cc1` (stereo not given), “inactive”; for `Cc1ccc(N(CC2=NCCN2)c2cccc(O)c2)cc1`, “inactive”.

With `NCCCC(N)(C(=O)O)C(F)F` (stereo not given), the result was inactive. For `Clc1cccc(Cl)c1NC1=NCCN1` the value was “inactive”; for `c1ccc([C@H]2CN3CCSC3=N2)cc1`, “inactive”. For `Cc1oncc1C(=O)Nc1ccc(C(F)(F)F)cc1` the value was “inactive”.

`Nc1nc2ccc(OC(F)(F)F)cc2s1`: the outcome was inactive. The same measure for `CCCC(CCC)C(=O)O`: “inactive”; for `Cc1cn[nH]c1`: “inactive”; for `Oc1ccc(C2CNCCc3c2cc(O)c(O)c3Cl)cc1` (stereo not given): “inactive”. The same measure for `O=c1n(CCCN2CCN(c3cccc(Cl)c3)CC2)nc2ccccn12`: “inactive”; for `Cc1ccccc1C(OCCN(C)C)c1ccccc1` (stereo not given): “inactive”.

For the compound `Cc1cnc(NC(=O)C2=C(O)c3ccccc3S(=O)(=O)N2C)s1`, the result was inactive. As to `CCCCNc1cc(C(=O)O)cc(S(N)(=O)=O)c1Oc1ccccc1`, the result was inactive. For `CC(C[N+](C)(C)C)OC(N)=O` (stereo not given) the value was “inactive”; for `NNCCc1ccccc1`, “inactive”.
